# Experimental data as given in ChEMBL document CHEMBL3433997, “St. Jude Leishmania screening dataset” (2016).
# What was measured:
# Assay type in all cases: functional
# [1] = molecular target: Solute carrier family 2, facilitated glucose transporter member 1 (Homo sapiens) (UniProt P11166); experiment: ST_JUDE_LEISH: Cytotoxicity at 2uM final concentration against transgenic Leishmania Mexicana promastigotes LmGLUT1 that are glucose transport deficient and complemented with the human glucose transporter GLUT1. Activity is measured by DNA content using SYBR green in vitro
# Sequence of Solute carrier family 2, facilitated glucose transporter member 1 (Homo sapiens) (P11166 whole entry): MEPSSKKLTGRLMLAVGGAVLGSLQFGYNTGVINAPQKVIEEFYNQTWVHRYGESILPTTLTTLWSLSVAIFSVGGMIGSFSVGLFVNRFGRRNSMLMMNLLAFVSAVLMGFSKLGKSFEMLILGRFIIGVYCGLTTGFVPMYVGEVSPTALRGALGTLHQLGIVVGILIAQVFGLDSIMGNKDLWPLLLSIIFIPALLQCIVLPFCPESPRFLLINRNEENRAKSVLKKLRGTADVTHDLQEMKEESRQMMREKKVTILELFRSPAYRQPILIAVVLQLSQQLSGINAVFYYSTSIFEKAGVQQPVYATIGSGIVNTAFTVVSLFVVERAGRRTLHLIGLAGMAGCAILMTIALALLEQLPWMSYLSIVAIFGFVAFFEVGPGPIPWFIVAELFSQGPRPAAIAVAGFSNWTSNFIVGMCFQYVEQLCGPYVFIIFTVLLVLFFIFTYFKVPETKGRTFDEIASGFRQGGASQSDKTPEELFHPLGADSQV
# [2] = molecular target: Hexose transporter 1 (Plasmodium falciparum) (UniProt O97467); experiment: ST_JUDE_LEISH: Cytotoxicity at 2uM final concentration against transgenic Leishmania Mexicana promastigotes LmPfHT that are glucose transport deficient and complemented with the Plasmodium falciparum hexose transporter. Activity is measured by DNA content using SYBR green in vitro
# [3] = molecular target: Glucose transporter (Leishmania mexicana) (UniProt O61059); experiment: ST_JUDE_LEISH: Cytotoxicity at 2uM final concentration against transgenic Leishmania Mexicana promastigotes LmGT2 that are glucose transport deficient and complemented with the L. Mexicana glucose transporter 2. Activity is measured by DNA content using SYBR green in vitro
SMILES,inhibition [1] [%],inhibition [2] [%],inhibition [3] [%]
CC(C)Oc1ccc2ccccc2c1CNCCCCCCNCc1c(OC(C)C)ccc2ccccc12,31.1,-0.9,50.6
CC(=O)Oc1c(C2C=CCCC2)c(OC(C)=O)c2ccccc2c1OC(C)=O (stereo not drawn),1.04,3.27,1.98
O=c1cc(NCCCNCc2scc(I)c2I)[nH]c2ccccc12,4.34,5.49,4
Oc1c(C(Nc2ccccn2)c2ccco2)cc(Cl)c2cccnc12 (stereo not drawn),0.55,1.24,-1.1
COc1cccc(NC(=O)c2cc([N+](=O)[O-])ccc2NC(=O)CN2CCc3ccccc3C2)c1,4.59,0.9,4.74
CC(C)C[C@H](NC(=O)c1cc2ccccc2s1)C(=O)N[C@H]1CCN(Cc2ccc(I)c(OC3CCN(C)C3)c2)C1 (stereo partly drawn),-1.02,1.35,-2.35
N=C(N)NN=Cc1c2ccccc2c(Cl)c2ccc(Cl)cc12,107,106,104
Nc1nc(N)c2c(Cl)c(CNc3cccc(C(=O)O)c3)ccc2n1,3.95,2.84,3.26
CSc1nnc2n(Cc3ccccc3)c(=O)c3c(n12)-c1ccccc1CC31CCCCC1,2.53,0.86,0.02
N#Cc1ccc(CN2CCC(Oc3ccc(NC(=O)c4cccs4)cc3Cl)CC2)cc1,5,10.5,8.03
Cc1cc(NCC(C)C)c2[nH]nc(-c3ccccc3)c2n1,2.41,3.39,1.69
CC(C)CCNCc1c(O)ccc2ccccc12,-2.54,-0.86,3.37
COc1ccc(-c2ccc(NC(=O)c3ccc(C#N)cc3)cc2)cc1CN1CCNCC1,10.9,7.81,5.48
Cc1nc2nc(N)nc(N)c2c(C)c1Cc1ccc(C#N)cc1,0.34,4.37,-0.44
CCc1sc(-c2cc(Cl)ccc2OC)nc1C(=O)NCCN1CCCCC1,4.48,4.06,4.96
NC[C@H](CC1CCCCC1)NC(=O)c1ccc(-c2ccnc3[nH]ccc23)s1,7.16,3.21,2.91
Nc1nc(N)c2c(ccc3c2ccn3Cc2ccc(-c3ccccc3)cc2)n1,113,113,113
CCc1ccc(CN2CCC(CNC(=O)c3cc(-c4cccc(Cl)c4)cs3)C2)cc1 (stereo not drawn),-0.66,-0.84,-4.94
CCN(CCNc1nc(NCCc2cnc[nH]2)nc(N(CCC#N)Cc2ccccc2)n1)c1cccc(C)c1,12.1,12.8,6.78
CCn1c(-c2nonc2N)nc2c(C#CC(C)(C)O)ncc(OCCNCCc3ccc(OC)cc3)c21,5.15,9.69,2.23
Cc1cccc(CN2CCCN(Cc3cccc(C(=O)Nc4ccc(C(C)(C)C)cc4)c3)CC2)c1,3.43,2.22,1.26
O=C(C1CCCC1)N1CCOC(CCN2CCC(c3ccccc3)CC2)(c2ccc(Cl)c(Cl)c2)C1 (stereo not drawn),11.9,11.5,11.7
FC(F)(F)c1cc(CNCCCNc2nc3ccncc3[nH]2)ccc1Cl,1.9,1.51,0.35
CC(C)c1ccc(C=CC(=O)N2CCC(CCN3CCC(c4c[nH]c5ccccc45)CC3)CC2)cc1,-1.34,-1.09,-0.06

SMILES,inhibition [1] [%],inhibition [2] [%],inhibition [3] [%]
Cc1ccc(CN2CCCCC(NC(=O)c3cc4ccccc4s3)C2)cc1 (stereo not drawn),0.16,0.49,-8.68
CCNc1cc(C(=O)N[C@@H](Cc2cc(F)cc(F)c2)[C@H](O)CNCc2cccc(C(F)(F)F)c2)cc(N2CCCCS2(=O)=O)c1,-0.07,-0.7,-1.62
CN(C)CC1CCCN1Cc1ccccc1-c1cnn(C)c(=O)c1Oc1cccc(C#N)c1 (stereo not drawn),1.03,1.03,3.52
COC(=O)c1ccccc1COc1ccc(CC2(NC(=O)[C@H](Nc3ccc(C#N)c4ccccc34)C(C)(C)C)CCCC2)cc1,4.44,4.29,2.22
Cn1cncc1-c1ccc2ncnc(Nc3ccc(OCc4ccccc4)cc3)c2c1,0.55,1.48,0.29
CCC[C@@H]([C@@H](CC1CCCCC1)C(=O)NC(C(=O)Nc1nccs1)C(CC)c1ccccc1)N(O)C=O (stereo partly drawn),0.29,0.04,0.64
COc1cccc(NC(=O)N2CCOC(CCN3CCC4(CCc5ccccc54)CC3)(c3ccc(Cl)c(Cl)c3)C2)c1 (stereo not drawn),7.21,8,1.65
Cc1onc(-c2ccccc2)c1-c1nc(NCCC(c2ccccc2)c2ccccc2)no1,9.17,9.89,6.9
Cc1c(C2CCN(CCCCNC(=O)c3ccc(-c4ccc(C#N)cc4)cc3)CC2)c2ccccc2n1CCO,3.84,0.33,3.72
COc1ccc(CNc2nc(NCc3ccc(C(F)(F)F)cc3)c3cc(OC)c(OC)cc3n2)cc1OC,20.1,19.9,14.3
Cc1nc(NCCc2c[nH]cn2)cc(NCc2ccccc2)n1,3.83,3.44,3.61
S=C(Nc1cccc(Cl)c1)NC1CCN(c2ccnc3cc(Cl)ccc23)C1 (stereo not drawn),13.2,9.65,9.07
CCN(CC)CCCCNc1cc(-c2[nH]c(-c3c(Cl)cccc3Cl)nc2-c2ccc3cc(OC)ccc3c2)ccn1,0.05,-1.62,-0.83
CCCOc1cc(NC(=O)Nc2ccnc3ccccc23)cc(OCCC)c1,-2.56,3,3.42
O=C(Nc1cccc(-c2nc3ccccc3[nH]2)c1)c1cccc(NC(=O)c2ccco2)c1,2.33,2.09,0.63
COc1ccccc1N1CCN(CCCCNC(=O)c2ccc(NC(=O)c3cc(Cl)cc(Cl)c3)cc2)CC1,2.07,3.24,2.92
CCNc1cc(C(=O)N[C@@H](Cc2ccccc2)[C@H](O)CNCCc2ccccc2)cc(N2CCCC2=O)c1,0.28,1.31,0.88
Cc1ccccc1Nc1cc(Nc2ccccc2C)c2ccccc2n1,42.9,42.2,16.1
O=C(/C=C/c1ccc(Cl)c(Cl)c1)NCCCCCN1CC[C@H](NC(=O)/C=C/c2ccccc2)C1,0.76,0.86,-0.08
CCCCCN1CCCN(Cc2cccc(NC(=O)c3ccc4ccccc4c3)c2)CC1,4.56,4.49,4.95
O=C(/C=C/c1ccc(Cl)c(Cl)c1)NCCCCCN1CCCN(C(=S)Nc2cccc(Cl)c2)CC1,0.6,-0.74,0.17
Cc1cc(F)ccc1[C@H]1CNCCN1C(=O)N(C)[C@@H](C)c1cc(C(F)(F)F)cc(C(F)(F)F)c1,-0.55,-0.16,-2.72
CC(O)C(C)(CO)NCc1ccc2c3c(cccc13)-c1ccccc1-2 (stereo not drawn),15.7,11.2,5.35
CC(CCc1ccccc1)NCC(O)c1cccc(C(F)(F)F)c1 (stereo not drawn),5.1,5.17,3.76

SMILES,inhibition [1] [%],inhibition [2] [%],inhibition [3] [%]
CCOc1cc(CC)ccc1C1CCN(CCN2CCC(NC(=O)c3ccc(-c4ccc(C(C)=O)cc4)cc3)CC2)CC1,1.17,1.9,1.24
CC(C)(C)C/C=C\c1ccc(C(=O)NCC2CC2)cc1,6.73,9.04,3.76
O=C(Nc1cncc(NC(=O)c2ccc(Cl)c(Cl)c2)c1)c1ccc(Cl)c(Cl)c1,2.62,2.96,-0.68
COc1ccc2ncc(Cl)c(CCN3CC[C@@H](CNCc4cc5c(cn4)OCS5)C3)c2n1,6.89,7.89,12.2
COc1cc2c(cc1S(=O)(=O)c1ccc(OCc3ccc(Cl)cc3)cc1)CCN(Cc1ccc(NC(C)=O)s1)CC2,4.82,4.31,-0.61
CN(Cc1ccc(NC(=O)CCC2CCN(C(=O)/C=C/c3ccc(Cl)c(Cl)c3)CC2)cc1)C1CCOCC1,4.84,5.1,-1.91
CCCN(Cc1ccc(C)cc1)Cc1cc(=O)c2cc(Cl)ccc2[nH]1,9.14,10.5,9.04
CN(c1ccc2c(c1)nc(NCc1ccccc1)n2C)c1ccnc(Nc2ccc(CS(C)(=O)=O)cc2)n1,4.69,1.86,3.22
COc1ccc(CCNCCCCNCCc2ccc(OC)c3ccccc23)c2ccccc12,64.4,55.5,102
Cn1c(Nc2cc(C(C)(C)C)on2)nc2cc(Nc3ccnc(Nc4cccc(CS(C)(=O)=O)c4)n3)ccc21,0.14,2.81,-0.39
O=C(Cn1c(CCc2cccc(F)c2F)nc(=O)c2ccccc21)N(Cc1ccc(-c2ccc(C(F)(F)F)cc2)cc1)C1CCN(C2=NCCS2)CC1,3.56,4.28,4.67
Cc1[nH]cc(Br)c(=O)c1-c1ccc(Oc2ccc(OC(F)(F)F)cc2)cc1,3.93,4.74,4.41
O=C(NCCCN1CCOCC1)c1csc(Nc2ccc(Cl)c(Cl)c2)n1,0.69,0.58,0.12
Cc1nc(C)c(-c2ccc(Oc3ccc(Cl)c(Cl)c3)cc2)c(O)c1Cl,1.91,1.63,2.1
CCN(CCCN1CCCCC1)c1nc(C)cc(Nc2ccc(Cl)cc2)n1,0.5,-0.38,1.1
CCc1ccc(NC(=O)c2ccc(CN3CCCN(Cc4cccs4)CC3)cc2)cc1,13.8,12.6,14.9
COc1nc(NCC(C)C)nc(Oc2ccc(=O)n(Cc3ccccc3)n2)n1,1.73,1.88,3.48
O=C(NC1CCN(c2ccnc3ccccc23)C1)c1ccc(OC(F)(F)F)cc1 (stereo not drawn),1.75,1.97,2.7
COc1ccc(CCNc2nc(NCCc3cnc[nH]3)nc(NCc3cccc4ccccc34)n2)cc1OC,7.46,10.1,4.1
CCN(CCC1(c2ccc(Cl)c(Cl)c2)CN(C(=O)c2cc(OC)c(OC)c(OC)c2)CCO1)C1CC2c3ccccc3CC21 (stereo not drawn),-0.68,1.17,-0.3
CC(C)(C)c1ccc(CNCC(C)(C)c2nc(-c3ccnc(N)n3)c(-c3ccc(Cl)c(O)c3)[nH]2)cc1,5.04,6.23,4.54
Cc1ccc2c(c1[N+](=O)[O-])N=NCC2Oc1ccccc1 (stereo not drawn),10.8,9.1,10.6
O=C(/C=C/c1ccc(Cl)c(Cl)c1)NCCCCCN1CCC(NC(=O)Nc2cccc(Cl)c2F)CC1,-0.8,-0.65,-9.82
